# Data as given in PubChem BioAssay AID504852 (Southern Research Specialized Biocontainment Screening …, 2011).
# Results with a measured potency or affinity are listed apart. A number with no mark means an inactive call. How the calls were made is not given here.
# Assay: THP-1 cell cytotoxicity, dose response, cytotoxicity control, set 3 (AID 504852)
# Conditions: THP-1 cell viability, cytotoxicity CC50; series mostly up to 100 µM; viability: at the top concentration
row,SMILES,viability
1,CCC(Sc1nc2c(c(=O)[nH]1)CCC2)C(=O)Nc1cccc(OC)c1 (stereo unspecified),82.7%
2,Cc1[nH]c(=S)[nH]c(=O)c1C,104%
3,O=c1[nH]c(=S)[nH]c2ccccc12,81%
4,Cn1c(SCC(=O)NC2CCCCC2)nc2ccccc2c1=O,88.7%
5,CC(C)NC(=O)CSc1nc2ccccc2c(=O)[nH]1,92.5%
6,Cc1ccc(NC(=O)CSc2nc3ccccc3c(=O)[nH]2)cc1Cl,99%
7,COc1cccc(NC(=O)CSc2nc3c(c(=O)[nH]2)CCC3)c1,90%
8,CCSc1nc(C)c(C)c(=O)[nH]1,90.4%
9,CN(C)C(=O)CSc1nc2ccccc2c(=O)[nH]1,81.7%
10,Cc1c[nH]c(=S)[nH]c1=O,120%
11,Cc1cc(=O)[nH]c(=S)[nH]1,86.5%
12,Cc1cc(=O)[nH]c(SCC(=O)NC2CCCCC2)n1,91.3%
13,CN1CCC(NC(=O)CSc2nc3ccccc3c(=O)[nH]2)CC1,99%
14,O=c1[nH]c(SCc2ccccc2Cl)nc2c1CCCC2,93.9%
15,O=C(CSc1nc2c(c(=O)[nH]1)CCC2)NC1CCCCC1,91.5%
16,Cc1nc(SCC(N)=O)[nH]c(=O)c1C,96.4%

row,SMILES,viability
1,COc1ccc(NC(=O)CSc2nc3ccccc3c(=O)[nH]2)cc1,80.2%
2,CCOC(=O)CSc1nc(C)c(C)c(=O)[nH]1,82.9%
3,O=C(CSc1nc2ccccc2c(=O)[nH]1)N1CCOCC1,102%
4,Cc1nc(SCC(=O)NCCC(C)C)[nH]c(=O)c1C,84.9%
5,O=C(CSc1nccc(=O)[nH]1)NC1CCCCC1,98.9%
6,O=C(CSc1nc2ccccc2c(=O)[nH]1)NC1CCCC1,113%
7,NC(=O)CSc1nc2ccccc2c(=O)[nH]1,92.3%
8,Cc1nc(SCC(=O)NC2CCCC2)[nH]c(=O)c1C,98.5%
9,Cc1nc(SCc2ccccc2Cl)[nH]c(=O)c1C,118%
10,O=C(CSc1ncccn1)NC1CCCCC1,88.8%
11,O=C(CSc1nc2ccccc2c(=O)[nH]1)NC1CCCCC1,96.9%
12,Cc1cnc(SCC(=O)NC2CCCCC2)[nH]c1=O,110%
13,CC(C)CCNC(=O)CSc1nc2c(c(=O)[nH]1)CCC2,90%
14,Nc1cc(=O)[nH]c(SCC(=O)NC2CCCCC2)n1,95.4%
15,CCC(Sc1nc2ccccc2c(=O)[nH]1)C(=O)Nc1cccc(OC)c1 (stereo unspecified),87.8%
